These results are taken from PubChem BioAssay.

Where “and” joins values, the source holds several entries; their conditions need not be identical. Equal entries are not always repeated. Calls of active or inactive are those of the source.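 How the source made its calls, unless noted: active means compounds whose cell count with miR-34 switched on is under 0.7 times the count with it off; inactive means the rest.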

The nature of experiment [1]: compounds altering circadian rhythm period length – cell-based, LOPAC library, luminescence reporter (AID 2774; call rule not given here;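 further: values are relative to mean of DMSO wells on each plate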). The conditions noted are these: circadian reporter cells, at 7 µM, actives lie on both sides.
A short description of experiment [2]: P. berghei load reduction in hepatocytes – cell-based, HepG2, luciferase luminescence, HepG2 viability, primary screen (AID 624349; in the data active means parasite load remaining mostly below about 12%, no sharp cut-off; inactive means mostly above about 10%;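 further: 100% = mean of DMSO negative control wells on the same plate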). As to conditions: P. berghei liver stage in HepG2, luciferase luminescence, concentration not given here; parasite load remaining: stronger effect = lower value; viability: measured here: HepG2 viability without parasites.
The test system of experiment [3] is Hepatitis C virus NS3 helicase. The experiment is described as follows: blockers of NS3h binding to ssDNA – biochemical, fluorescence polarization, LOPAC1280 library, primary screen (AID 687035; in the data active means inhibition above about 37%). As to conditions: Purified HCV NS3 helicase, Cy5-dT15 ssDNA binding fluorescence polarization; stronger effect = higher value; concentration not given here.
A short description of experiment [4]: compounds altering Cy5-DNA-NS3h complex signal – biochemical, LOPAC1280, artefact control for HCV NS3 helicase inhibitor project (AID 687037; call rule not given here). The conditions noted are these: Cy5-DNA-NS3h complex fluorescence interference counterscreen.
Experiment [5] can be described thus: EMT-state selective cytotoxicity in co-culture – imaging, PC-3E GFP, TEM4-18 mCherry, primary screen (AID 1345086;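 active means compounds killing one labelled cell type while sparing the other, by normalised counts and ratio limits, not self-fluorescent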;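 on all read-outs here: cells exposed to compound for 72 h before imaging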;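 on red/green cell ratio (normalised): normalised mesenchymal count divided by normalised epithelial count so high means epithelial killing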). The conditions noted are these: PC-3E GFP / TEM4-18 mCherry co-culture, imaging cell counts, at 1 µM; for red/green cell ratio (normalised): actives lie on both sides, counts scaled to control wells, 1 = unselective.
Experiment [6] in a line: viability loss with induced miR-34 in A549 – imaging, A549 dox-inducible miR-34, nuclei and caspase counts, primary screen (AID 1347080). The conditions noted are these: A549 miR-34 inducible, Hoechst nuclei count, 48 h.
A short description of experiment [7]: blockers of cellular phospholipid synthesis – cell-based, LOPAC library, screen 4, primary screen (AID 1347384; call rule not given here). As to conditions: animal cells, phospholipid biosynthesis inhibition screen; at 10 µM.
Experiment [8] can be described thus: MELAS cybrid and Rieske KO viability enhancers – cell-based, MELAS cybrids, Rieske KO mouse fibroblasts, CellTiter-Glo, primary screen (AID 1508586;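 active means mean z-score across replicates of 1.96 or higher in either the MELAS or the Rieske mutant cell line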;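 further: z relative to plate mean and SD of compound and empty wells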). The conditions noted are these: low glucose.
Experiment [9] has as its target NAD(+) hydrolase SARM1 (Homo sapiens) (UniProt Q6SZW1). The experiment is described as follows: blocking NAD cleavage by SARM1 SAM-TIR – cell lysate, NAD-Glo luminescence (AID 1508614;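 active means compound whose remaining NAD level is above about 45 nM, limit read from the data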). The conditions noted are these: SAM-TIR HEK293T lysate NADase, at 1 µM, stronger effect = higher value.
For experiment [10], the target named is Mitogen-activated protein kinase 7 (Homo sapiens) (UniProt Q13164). Put plainly: Gal4-ERK5 driven luciferase induction – cell-based, HTS, primary screen (AID 1508626;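 active means luciferase signal above three times the same-plate solvent-only control wells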;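 further: luciferase driven by Gal4-ERK5 fusion binding five Gal4 sites before minimal TATA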). As to conditions: HeLa Gal4-ERK5 transactivation, 18 h, at 5 µM, stronger effect = higher value.
Experiment [11] can be described thus: galactose survival enhancers in mitochondrial complex I cybrids – cell-based, galactose medium, ATP luminescence, primary screen (AID 1645843;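 active means z-score of at least 1.8 in each of two replicates, scored against plate mean and spread of sample wells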;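 further: positive z means more ATP and so rescue of galactose-driven cybrid death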). As to conditions: complex I mutant cybrid cells, 72 h, stronger effect = higher value.
The mark [12] stands for this setting: measured here: epithelial PC-3E GFP cell survival.
The mark [13] stands for this setting: measured here: mesenchymal TEM4-18 mCherry cell survival.
Where [14] appears, read: stronger effect = lower value, cell number ratio, induced over uninduced.
Setting [15] is: measured here: relative caspase fold change +Dox/-Dox.
Setting [16] is: measured here: total cells with miR-34 induction, stronger effect = lower value.
Where [17] appears, read: measured here: total cells without miR-34 induction.
The mark [18] stands for this setting: MELAS cybrid survival, CellTiter-Glo 48 h, stronger effect = higher value.
Where [19] appears, read: Rieske KO mouse fibroblast survival, CellTiter-Glo 72 h.

NAD(+) hydrolase SARM1 (Homo sapiens), sequence (Q6SZW1 whole entry, looked up, the tested form may be a part): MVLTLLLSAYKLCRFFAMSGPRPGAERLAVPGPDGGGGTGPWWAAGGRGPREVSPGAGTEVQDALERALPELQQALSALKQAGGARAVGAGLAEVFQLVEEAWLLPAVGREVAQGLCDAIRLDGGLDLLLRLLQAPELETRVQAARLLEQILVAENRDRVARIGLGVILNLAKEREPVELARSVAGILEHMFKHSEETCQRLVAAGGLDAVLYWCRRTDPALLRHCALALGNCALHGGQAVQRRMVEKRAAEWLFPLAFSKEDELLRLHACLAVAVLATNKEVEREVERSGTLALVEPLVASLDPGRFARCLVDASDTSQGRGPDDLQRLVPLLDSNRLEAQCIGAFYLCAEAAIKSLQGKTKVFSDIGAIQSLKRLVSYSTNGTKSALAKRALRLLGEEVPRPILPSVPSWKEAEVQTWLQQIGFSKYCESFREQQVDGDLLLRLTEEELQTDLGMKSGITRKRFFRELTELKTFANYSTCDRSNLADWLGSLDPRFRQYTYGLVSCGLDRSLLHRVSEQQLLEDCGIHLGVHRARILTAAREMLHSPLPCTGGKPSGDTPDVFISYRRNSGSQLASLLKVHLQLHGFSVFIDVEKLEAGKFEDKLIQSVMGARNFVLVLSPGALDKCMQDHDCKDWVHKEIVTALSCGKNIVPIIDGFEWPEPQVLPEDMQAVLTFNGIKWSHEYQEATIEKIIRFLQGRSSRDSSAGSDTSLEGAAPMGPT
Mitogen-activated protein kinase 7 (Homo sapiens), sequence (Q13164 whole entry, looked up, the tested form may be a part): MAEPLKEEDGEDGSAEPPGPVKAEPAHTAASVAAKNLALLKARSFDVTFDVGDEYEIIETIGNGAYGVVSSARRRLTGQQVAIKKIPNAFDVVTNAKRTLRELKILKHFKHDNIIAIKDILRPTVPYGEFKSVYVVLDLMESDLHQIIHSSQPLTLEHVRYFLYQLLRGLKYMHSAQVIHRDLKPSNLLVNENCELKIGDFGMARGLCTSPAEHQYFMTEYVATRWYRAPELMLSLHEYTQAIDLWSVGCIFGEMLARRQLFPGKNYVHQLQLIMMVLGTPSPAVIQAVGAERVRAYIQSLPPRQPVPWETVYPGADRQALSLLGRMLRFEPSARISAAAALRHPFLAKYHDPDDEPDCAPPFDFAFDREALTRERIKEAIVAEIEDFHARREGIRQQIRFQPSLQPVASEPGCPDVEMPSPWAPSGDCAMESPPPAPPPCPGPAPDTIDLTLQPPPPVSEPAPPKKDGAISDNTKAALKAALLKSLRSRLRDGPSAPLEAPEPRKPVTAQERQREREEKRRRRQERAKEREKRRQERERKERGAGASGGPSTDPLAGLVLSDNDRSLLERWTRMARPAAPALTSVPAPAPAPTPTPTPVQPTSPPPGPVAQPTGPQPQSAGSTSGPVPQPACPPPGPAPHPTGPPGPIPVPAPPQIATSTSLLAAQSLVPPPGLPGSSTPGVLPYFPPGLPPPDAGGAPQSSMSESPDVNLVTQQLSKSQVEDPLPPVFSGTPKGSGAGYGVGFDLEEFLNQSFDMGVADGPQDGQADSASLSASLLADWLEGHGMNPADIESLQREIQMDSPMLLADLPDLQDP

On to `CCC(NC(C)C)C(O)c1ccc(O)c(O)c1` (configuration not stated), for which the period change in experiment [1] is 0.18 h (inactive). Also, the parasite load remaining in [2] was 55.9% (inactive) and 47.9% (inactive). Besides, the viability in experiment [2] is 94.3% and 104%. The inhibition in [3] is -1% (inactive). Further, in experiment [4], the fluorescence ratio (interference) was 0.9 (inactive). In addition, in [5], the red/green cell ratio (normalised) was 1.04 (inactive). For the same compound, the normalised cell number in [5] (setting [12]) worked out at 0.9; in experiment [5] (setting [13]), 0.93. For the same compound, the fold change was 1.08 (inactive) and 0.894 (inactive) and 0.889 (inactive) in experiment [6] (setting [14]); 0.697 and 1.09 and 4.01 in experiment [6] (setting [15]). The cell count was 10800 and 8990 and 12000 in experiment [6] (setting [16]); 9990 and 10100 and 13500 in experiment [6] (setting [17]). Also, the call in experiment [7] was inactive. For the same compound, the z-score in [8] (setting [18]) was -0.772 (inactive); in [8] (setting [19]) it was -0.513; in experiment [11], -1.29 (inactive). For the same compound, in [9], the remaining NAD is 10 nM (inactive). Further, the luciferase signal in [10] is 212 AU (inactive).

Turning to `CC(C)CC(N)=O`, in [5], the red/green cell ratio (normalised) was 0.8 (inactive). Also, the values for the normalised cell number in [5] (setting [12]) and in experiment [5] (setting [13]) were 1.07 and 0.86, respectively. For the same compound, the fold change in experiment [6] (setting [14]) is 0.906 (inactive) and 0.908 (inactive); in experiment [6] (setting [15]), 0.955 and 0.851. For the same compound, the cell count in experiment [6] (setting [16]) was 8450 and 8440; in experiment [6] (setting [17]) it was 9330 and 9300. Moreover, the results for the z-score in experiment [8] (setting [18]) and in experiment [8] (setting [19]) were -0.0903 (inactive) and -0.199, respectively. Besides, in experiment [9], the remaining NAD is 10 nM (inactive).

Consider `C[C@]12C=CC(=O)C=C1CCC1C2[C@@H](O)C[C@@]2(C)C1CC[C@]2(O)C(=O)COP(=O)(O)O` (some centres not stated), for which the red/green cell ratio (normalised) in experiment [5] is 1.33 (inactive). The results for the normalised cell number in [5] (setting [12]) and in experiment [5] (setting [13]) were 0.86 and 1.15, respectively. Moreover, the values for the fold change in experiment [6] (setting [14]) and in experiment [6] (setting [15]) were 0.855 (inactive) and 1.09, respectively. Further, the cell count is 6110 in experiment [6] (setting [16]) and 7150 in experiment [6] (setting [17]).

Turning to `COc1cc([C@@H]2c3cc4c(cc3[C@H](O)C3COC(=O)[C@@H]32)OCO4)cc(OC)c1OC` (some centres not stated), the period change in experiment [1] is 0.2 h (inactive). In addition, the inhibition in experiment [3] was -3% (inactive). Also, in experiment [4], the fluorescence ratio (interference) is 1 (inactive). Moreover, the red/green cell ratio (normalised) in [5] is 1.07 (inactive). In addition, the normalised cell number was 0.17 in [5] (setting [12]) and 0.18 in experiment [5] (setting [13]). Moreover, the fold change in experiment [6] (setting [14]) is 0.98 (inactive); in experiment [6] (setting [15]) it was 1.04. The cell count was determined as 1670 in experiment [6] (setting [16]) and 1710 in experiment [6] (setting [17]). In addition, the compound was called inactive in experiment [7]. Further, the z-score in experiment [11] was -0.545 (inactive).

For `CCNC1CN(CCCOC)S(=O)(=O)c2sc(S(N)(=O)=O)cc21` (configuration not stated), in [5], the red/green cell ratio (normalised) was 0.72 (inactive). In addition, the normalised cell number is 1.22 in experiment [5] (setting [12]) and 0.87 in experiment [5] (setting [13]). The values for the fold change in experiment [6] (setting [14]) and in experiment [6] (setting [15]) were 0.853 (inactive) and 0.647, respectively. The figures for the cell count in experiment [6] (setting [16]) and in experiment [6] (setting [17]) were 8320 and 9750, respectively. The z-score is -0.247 (inactive) in [8] (setting [18]) and -0.152 in [8] (setting [19]).

`N[C@H]1CONC1=O`: the period change in [1] was -0.055 h (inactive). Besides, the parasite load remaining in experiment [2] was 74% (inactive). The viability in experiment [2] was 71%. Also, the inhibition in experiment [3] was 0% (inactive). In experiment [4], the fluorescence ratio (interference) was 1 (inactive). The red/green cell ratio (normalised) in experiment [5] was 0.88 (inactive). Also, the normalised cell number in experiment [5] (setting [12]) worked out at 1.18; in experiment [5] (setting [13]), 1.03. The fold change in experiment [6] (setting [14]) was 1.03 (inactive) and 0.935 (inactive) and 0.898 (inactive); in [6] (setting [15]), 1.58 and 1.14 and 0.652. In addition, the cell count was 10600 and 9010 and 9280 in experiment [6] (setting [16]); 10300 and 9640 in [6] (setting [17]). Moreover, in experiment [7], the outcome was inactive. Further, the results for the z-score in experiment [8] (setting [18]), in experiment [8] (setting [19]) and in experiment [11] were -0.786 (inactive), -1.27 and -0.18 (inactive), respectively. The remaining NAD in experiment [9] is 10 nM (inactive).

As for `COc1cccc2c1C(=O)c1c(O)c3c(c(O)c1C2=O)C[C@@](O)(C(=O)CO)C[C@@H]3OC1C[C@H](N)[C@H](O)[C@H](C)O1` (some centres not stated), the parasite load remaining in experiment [2] is 18.8% (inactive). The viability in experiment [2] came out at 53.1%. Also, in experiment [5], the red/green cell ratio (normalised) is 2.27 (inactive). Besides, the values for the normalised cell number in experiment [5] (setting [12]) and in experiment [5] (setting [13]) were 0.17 and 0.39, respectively. Besides, the fold change is 0.907 (inactive) in [6] (setting [14]) and 1.04 in experiment [6] (setting [15]). Besides, the cell count in [6] (setting [16]) was found to be 1130; in experiment [6] (setting [17]), 1250.
